Laboratory results: PubChem BioAssay AID1159580 (chemical genetic matrix, 2015)
Screen size: about 5,500 compounds; about 2,000 (36%) were called active. Not shown: some 18% with an inconclusive outcome. Cut-off read from the data, not from the text of the source: active = normalized growth mostly below about 0.91 (no sharp cut-off); inconclusive = no clear call, values can overlap the other calls; inactive = mostly above about 0.92. The list shows a part of the results.

Test: chemical genetic growth profiling, strain panel (AID 1159580);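 note: tested at 20 µM; growth read once vehicle control cultures reached saturation at 30 °C; 1 = growth at the plate median or of vehicle wells; lower values mean less growth of the strain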
Conditions: growth OD

Measured: normalized growth

COc1cc([C@@H]2c3cc4c(cc3[C@H](O)[C@H]3COC(=O)[C@H]23)OCO4)cc(OC)c1OC
inactive: S. cerevisiae deletion strains, locus YJR075W, strain HOC1, stronger effect = lower value 1.03 | S. cerevisiae deletion strains, locus YKL009W, strain mrt4, stronger effect = lower value 1.04 | S. cerevisiae deletion strains, locus YKL068W, stronger effect = lower value 1.01 | S. cerevisiae deletion strains, locus YKL085W, strain MDH1 (second series), stronger effect = lower value 1.01 | S. cerevisiae deletion strains, locus YKL085W, strain MDH1, stronger effect = lower value 1.01 | S. cerevisiae deletion strains, locus YKL160W, strain elf1, stronger effect = lower value 1 | S. cerevisiae deletion strains, locus YKL190W, strain CNB1, stronger effect = lower value 1.01 | S. cerevisiae deletion strains, locus YKR001C, strain vps1, stronger effect = lower value 1.01 | S. cerevisiae deletion strains, locus YKR026C, strain gcn3, stronger effect = lower value 1.01 | S. cerevisiae deletion strains, locus YKR091W, strain srl3, stronger effect = lower value 1.01 | S. cerevisiae deletion strains, locus YLL001W, strain dnm1, stronger effect = lower value 0.984 | S. cerevisiae deletion strains, locus YLL026W, stronger effect = lower value 1 | S. cerevisiae deletion strains, locus YLL041C, strain sdh2, stronger effect = lower value 1.01 | S. cerevisiae deletion strains, locus YLR027C, strain aat2, stronger effect = lower value 1.01 | S. cerevisiae deletion strains, locus YLR039C, strain RIC1, stronger effect = lower value 1.02 | S. cerevisiae deletion strains, locus YLR058C, strain SHM2, stronger effect = lower value 1.01 | S. cerevisiae deletion strains, locus YLR102C, strain apc9, stronger effect = lower value 1.01 | S. cerevisiae deletion strains, locus YLR113W, strain HOG1, stronger effect = lower value 0.924 | S. cerevisiae deletion strains, locus YLR221C, strain rsa3, stronger effect = lower value 1.02 | S. cerevisiae deletion strains, locus YLR258W, strain gsy2, stronger effect = lower value 1.02 | S. cerevisiae deletion strains, locus YLR262C, strain YPT6 (second series), stronger effect = lower value 1.01 | S. cerevisiae deletion strains, locus YLR262C, strain YPT6, stronger effect = lower value 1.05 | S. cerevisiae deletion strains, locus YLR268W, strain sec22, stronger effect = lower value 1.06 | S. cerevisiae deletion strains, locus YLR320W, strain mms22, stronger effect = lower value 1.05 | S. cerevisiae deletion strains, locus YLR330W, strain CHS5, stronger effect = lower value 1.01 | S. cerevisiae deletion strains, locus YLR342W, strain FKS1 (second series), stronger effect = lower value 1.02 | S. cerevisiae deletion strains, locus YLR342W, strain FKS1, stronger effect = lower value 1.02 | S. cerevisiae deletion strains, locus YLR357W, strain rsc2, stronger effect = lower value 1.05 | S. cerevisiae deletion strains, locus YLR370C, strain arc18, stronger effect = lower value 1.02 | S. cerevisiae deletion strains, locus YLR371W, strain rom2, stronger effect = lower value 1.02 | S. cerevisiae deletion strains, locus YLR384C, strain iki3, stronger effect = lower value 0.998 | S. cerevisiae deletion strains, locus YLR418C, strain cdc73, stronger effect = lower value 1.02 | S. cerevisiae deletion strains, locus YML016C, strain PPZ1, stronger effect = lower value 1.01 | S. cerevisiae deletion strains, locus YML032C, strain rad52, stronger effect = lower value 1.05 | S. cerevisiae deletion strains, locus YML120C, strain ndi1, stronger effect = lower value 1.02 | S. cerevisiae deletion strains, locus YML124C, strain tub3, stronger effect = lower value 1 | S. cerevisiae deletion strains, locus YMR058W, strain fet3, stronger effect = lower value 1.02 | S. cerevisiae deletion strains, locus YMR078C, strain ctf18, stronger effect = lower value 1.02 | S. cerevisiae deletion strains, locus YMR125W, strain sto1, stronger effect = lower value 1.01 | S. cerevisiae deletion strains, locus YMR129W, stronger effect = lower value 1.01 | S. cerevisiae deletion strains, locus YMR205C, strain PFK2, stronger effect = lower value 1.03 | S. cerevisiae deletion strains, locus YMR223W, strain ubp8, stronger effect = lower value 0.985 | S. cerevisiae deletion strains, locus YMR231W, strain pep5, stronger effect = lower value 1.01 | S. cerevisiae deletion strains, locus YMR263W, strain SAP30, stronger effect = lower value 1.02 | S. cerevisiae deletion strains, locus YMR307W, strain GAS1, stronger effect = lower value 0.994 | S. cerevisiae deletion strains, locus YNL067W, strain RPL9B, stronger effect = lower value 1.03 | S. cerevisiae deletion strains, locus YNL071W, strain lat1, stronger effect = lower value 1.01 | S. cerevisiae deletion strains, locus YNL128W, strain TEP1, stronger effect = lower value 1.02 | S. cerevisiae deletion strains, locus YNL153C, strain GIM3, stronger effect = lower value 1.03 | S. cerevisiae deletion strains, locus YNL183C, strain NPR1, stronger effect = lower value 0.926 | S. cerevisiae deletion strains, locus YNL209W, strain ssb2, stronger effect = lower value 1.02 | S. cerevisiae deletion strains, locus YNL233W, strain BNI4, stronger effect = lower value 1.03 | S. cerevisiae deletion strains, locus YNL248C, strain rpa49, stronger effect = lower value 1.01 | S. cerevisiae deletion strains, locus YNL250W, strain rad50, stronger effect = lower value 1.01 | S. cerevisiae deletion strains, locus YNL271C, strain bni1, stronger effect = lower value 1.01 | S. cerevisiae deletion strains, locus YNL298W, strain CLA4, stronger effect = lower value 1.01 | S. cerevisiae deletion strains, locus YNL307C, strain MCK1, stronger effect = lower value 1 | S. cerevisiae deletion strains, locus YNL322C, strain KRE1 (second series), stronger effect = lower value 1.01 | S. cerevisiae deletion strains, locus YNL322C, strain KRE1, stronger effect = lower value 1.01 | S. cerevisiae deletion strains, locus YNR049C, strain mso1, stronger effect = lower value 1 | S. cerevisiae deletion strains, locus YNR052C, strain pop2, stronger effect = lower value 1.01 | S. cerevisiae deletion strains, locus YOL006C, strain TOP1, stronger effect = lower value 1.07 | S. cerevisiae deletion strains, locus YOL012C, strain htz1 0.833 | S. cerevisiae deletion strains, locus YOL147C, strain pex11, stronger effect = lower value 1 | S. cerevisiae deletion strains, locus YOR001W, strain rrp6, stronger effect = lower value 1.01 | S. cerevisiae deletion strains, locus YOR061W, strain CKA2, stronger effect = lower value 1.01 | S. cerevisiae deletion strains, locus YOR069W, strain VPS5, stronger effect = lower value 1.01 | S. cerevisiae deletion strains, locus YOR070C, strain gyp1, stronger effect = lower value 1.02 | S. cerevisiae deletion strains, locus YOR080W, strain dia2, stronger effect = lower value 1.01 | S. cerevisiae deletion strains, locus YOR083W, strain WHI5, stronger effect = lower value 1.01 | S. cerevisiae deletion strains, locus YOR106W, strain vam3, stronger effect = lower value 1.02 | S. cerevisiae deletion strains, locus YOR136W, strain idh2, stronger effect = lower value 1 | S. cerevisiae deletion strains, locus YOR144C, strain elg1, stronger effect = lower value 1.01 | S. cerevisiae deletion strains, locus YOR184W, strain ser1, stronger effect = lower value 1.02 | S. cerevisiae deletion strains, locus YOR231W, strain MKK1, stronger effect = lower value 0.947 | S. cerevisiae deletion strains, locus YOR265W, strain rbl2, stronger effect = lower value 1.01 | S. cerevisiae deletion strains, locus YOR270C, strain vph1, stronger effect = lower value 0.996 | S. cerevisiae deletion strains, locus YOR290C, strain snf2, stronger effect = lower value 0.98 | S. cerevisiae deletion strains, locus YOR316C, strain cot1, stronger effect = lower value 1.01 | S. cerevisiae deletion strains, locus YPL051W, strain arl3, stronger effect = lower value 1.01 | S. cerevisiae deletion strains, locus YPL055C, strain LGE1, stronger effect = lower value 1.04 | S. cerevisiae deletion strains, locus YPL078C, strain atp4, stronger effect = lower value 0.997 | S. cerevisiae deletion strains, locus YPL106C, strain sse1, stronger effect = lower value 1.03 | S. cerevisiae deletion strains, locus YPL240C, strain hsp82, stronger effect = lower value 1.02 | S. cerevisiae deletion strains, locus YPL241C, strain CIN2, stronger effect = lower value 1.01 | S. cerevisiae deletion strains, locus YPL256C, strain CLN2, stronger effect = lower value 0.942 | S. cerevisiae deletion strains, locus YPR119W, strain clb2, stronger effect = lower value 1.01 | S. cerevisiae deletion strains, locus YPR141C, strain kar3, stronger effect = lower value 1.01 | S. cerevisiae deletion strains, locus YPR163C, strain tif3, stronger effect = lower value 1.02 | S. cerevisiae deletion strains, locus YPR167C, strain met16, stronger effect = lower value 1.01 | S. cerevisiae deletion strains, strain wtn01, stronger effect = lower value 1.03 | S. cerevisiae strains, strain wild type, stronger effect = lower value 1.01
